Compound activity as filed in PubChem BioAssay.
TGFb inhibitor: TGF-b pathway inhibition | Potency, µM (series often up to 46.1 µM), for the others: at the top dose activity, negative = inhibition, usual class: inhibitors | 410,000 compounds, 1.2% hits | HepG2 CAGA-GFP TGF-b/SMAD3 reporter, GFP fluorescence, 18 h; TGF-beta stimulated, 500 pg/mL final; further: on the % scale 0 is the no-effect control and ±100 the full control effect; nearly all actives have a fitted effect of over 65% in size
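Read-out: total well GFP (ex488/em500-530) summed from mean per-cell fluorescence. Cells: HEPG2 CAGA-GFP, 1% FBS DMEM, 18 h at 37 degrees C with 500 pg/mL final TGF-beta. Unstimulated wells served as the full-inhibition control; stimulated DMSO wells = 0%.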
KB-3-1 cytotox: KB-3-1 parental cell cytotoxicity | 400,000 compounds, 1.4% hits | KB-3-1 viability, CellTiter-Glo ATP luminescence, 72 h | Potency, µM (series often up to 46.1 µM), usual class: cytotoxic; further: on the % scale 0 is the no-effect control and ±100 the full control effect; nearly all actives have a fitted effect of over 60% in size
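KB-3-1 parental drug-naive adenocarcinoma cells in DMEM/10% FBS, incubated 72 h at 37 C with pin-transferred compounds across a concentration series. Viability by CellTiter-Glo luminescence; concentration-response curves fitted after normalization.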
KB-V1 cytotox: kills drug-selected multidrug resistant KB-V1 cells; KB-V1 MDR cells viability, CellTiter-Glo, 72 h; Potency, µM (highest dose often 46.1 µM), hits mostly cytotoxic; 400,000 compounds, 3.4% hits; AID 1347076; further: on the % scale 0 is the no-effect control and ±100 the full control effect; nearly all actives have a fitted effect of over 60% in size
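Readout: CellTiter-Glo luminescence, 10 min after addition. Cells: KB-V1 MDR subline, 72 h at 37 degrees C with compound. Analysis: corrected, normalized data fitted to concentration-effect curves.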
ATXN2 expr inh: ATXN2 expression inhibition; HEK-293 ATXN2-luciferase reporter, luminescence, 24 h; Potency, µM (doses to about 57 µM), for the others: top-dose activity change, negative = inhibition, usual class: inhibitors; 360,000 compounds, 0.72% hits; further: on the % scale 0 is the no-effect control and ±100 the full control effect; nearly all actives have a fitted effect of over 55% in size
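qHTS (up to 57 uM final) was run with 24 h compound exposure of reporter cells at 37 °C. Each well was multiplexed: SteadyGlo luminescence measured ATXN2-luciferase expression after a fluorogenic Gly-Phe-AFC viability readout (25 uM final).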
ATXN viability: reduces viability in counter-screen for ATXN expression inhibitors. S2 cells (HEK-293 line with an ATXN2-luciferase reporter) viability, CellTiter-Fluor protease fluorescence, 24 h. Potency, µM (titrated, usually from 56.7 µM), hits mostly cytotoxic. 400,000 compounds, 0.49% hits; further: nearly all actives have a fitted effect of over 40% in size
HepG2 viability: kills HepG2 cells in TGF-b inhibitor counter-screen. Potency, µM (titrated, usually from 46.1 µM), for inactives: at the top dose activity change, negative = cytotoxicity, hits mostly cytotoxic. HepG2 CAGA-GFP viability, ATP luminescence, 18 h. 410,000 compounds, 0.76% hits. AID 588856
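HepG2 CAGA-GFP cells (1000/well, DMEM with 1% FBS) received compound, then TGF-beta at 500 pg/mL final, and were incubated 18 hours at 37 degrees C. Viability was read by CellTiter-Glo luminescence. Media-only wells were set as complete cell-killing and DMSO as no toxicity.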
* hit, by the source's call; i = inactive; ? = inconclusive; . = not tested or not shown; ! = not confirmed by another sample. Rows were chosen to be rich in hits. Some 5.9% of all compounds tested hit in one or more screens of this group. The call rests on the fitted dose curve; in most records, active means well fitted curve in the direction sought with a large enough effect; inconclusive means small, poorly fitted or top-dose-only effect, or another doubt; inactive means no such curve, though single readings can be large; an effect the other way counts as inactive or inconclusive. Potency means the concentration at half of the fitted maximal effect.

SMILES	TGFb inhibitor	KB-3-1 cytotox	KB-V1 cytotox	ATXN2 expr inh	ATXN viability	HepG2 viability
NC(=O)c1oc2ccccc2c1NC(=O)c1ccc(F)cc1	-19.3%	i	i	-5.8%	i	31.0%
CCN1c2ccccc2NC2N=C(OC)C(c3ccccc3)C21 (stereo not given)	12.6µM*	i	?	?	i	11.2µM*
FC(F)(F)c1nc2nc(Cl)c(Cl)nc2[nH]1	-11.3%	?	i	.	?	-3.5%
CCOC(=O)C1=C(C)NC(=S)NC1c1ccc(-c2cccc(Cl)c2C)o1 (stereo not given)	?	?	?	-17.2%	i	-44.8%
CCOC(=O)Cc1ccc(Nc2nc3cc(-c4sccc4C)sc3c(=O)n2C)cc1	?	10.3µM*	14.6µM*	-22.0%	?	-27.2%
Cc1cc(Cl)c(S(=O)(=O)N2CCN(c3ccc(F)cc3)CC2)cc1OCC(=O)NC1CCCCC1	-17.8%	0.731µM*	?	-22.7%	?	-35.5%
CCOC(=O)[C@]12CCC=C1N(Cc1cccc3ccccc13)C(=O)[C@H](CC(=O)NCc1ccc(C)o1)C2	.	i	11.6µM*	-26.5%	?	.
CN(C)c1cccc2c1C(=O)c1ccccc1C2=O	-22.6%	i	?	-2.5%	?	-18.4%
O=C(Cc1ccc(Cl)cc1)Nc1cccc(S(=O)(=O)Nc2ccccc2F)c1	?	i	i	-1.1%	i	-14.7%
COc1cc2c(cc1OC)/C(=C/C(=O)OCc1ccccc1)OC2	.	i	?	.	.	.
COc1ccc(CN(C(=O)CSc2nnc(-c3ccc(F)cc3)o2)c2ccc(F)cc2)cc1	-20.2%	i	20.6µM*	6.2%	i	-13.4%
Cc1ccc(/C=C/C(=O)N2CCC(Cc3ccccc3)CC2)cc1	-27.2%	i	20.6µM*	13.7%	i	-17.4%
O=C(NCc1ccco1)c1cc(-c2ccccc2)nn1CC1CC(c2cccnc2)=NO1 (stereo not given)	-12.4%	i	i	2.1%	i	-0.5%
Cn1c(=O)[nH]c(=O)c2c1nc(N1CCOCC1)n2Cc1ccccc1	?	i	i	-3.8%	i	-17.0%
CCOc1ccc(S(=O)(=O)NCc2cccnc2)cc1NC(=O)c1ccccc1F	33.9%	18.4µM*	?	-33.1%	i	-4.7%
COc1ccc(NC(=O)c2c(Cl)n(C)c3ccccc23)cc1	10.0%	2.91µM*	5.8µM*	22.8%	?	-13.9%
CN(CC(=O)Nc1sc2c(c1C#N)CCCCC2)Cc1nc2ccccc2c(=O)[nH]1	-5.7%	i	16.4µM*	-14.9%	i	-15.8%
COc1ccc(C(=O)NCCn2cc(SCc3cccc(F)c3)c3ccccc32)cc1OC	?	?	?	17.8µM*	?	-21.8%
CCC(c1nnnn1Cc1ccccc1)N1CCN(c2ccccc2)CC1 (stereo not given)	-7.7%	i	23.1µM*	-17.6%	i	-1.8%
Cc1ccc(CNC(=O)C(=O)NCC(c2ccc3c(c2)OCO3)N2CCOCC2)cc1 (stereo not given)	0.0%	.	.	.	.	1.6%
Cc1cnc(SCC2CCCO2)nc1C1CCCN(Cc2cc3c(cc2Cl)OCO3)C1 (stereo not given)	.	.	.	.	i	.
CCOc1cc(-c2c(C#N)c(N)nc3c2CCCC3C)ccc1O (stereo not given)	?	?	18.4µM*	-7.8%	i	-4.0%
Cc1sc2nc(CN3CCOCC3)nc(NCCc3ccccc3)c2c1C	1.7%	i	8.2µM*	-9.4%	i	-29.1%
CCn1nc(C)c(NS(=O)(=O)c2ccc(C)cc2)c1C	-5.6%	?	16.4µM*	-8.2%	i	-23.1%
Cc1ccc(NC(=O)C(=O)Nc2ccc(C)cn2)nc1	32.3%	i	i	15.2%	i	6.1%
SMILES	TGFb inhibitor	KB-3-1 cytotox	KB-V1 cytotox	ATXN2 expr inh	ATXN viability	HepG2 viability
Cc1nc(N)sc1-c1csc(Nc2ccc(Cl)cn2)n1	-22.9%	i	18.4µM*	0.6%	i	-8.4%
CNCCCOc1ccc(Cl)cc1C(C)(C)C	?	?	?	?	?	-101.0%
O=C(Nc1ccc(F)cc1)c1ccccc1Oc1ccc(C(F)(F)F)cc1[N+](=O)[O-]	?	i	16.4µM*	-8.7%	?	-76.6%
CCN1C(=O)c2ccccc2S(=O)c2ccc(C(=O)NCc3ccc(Cl)cc3)cc21 (stereo not given)	?	.	.	.	.	-37.9%
COc1ccc(N2CCN(c3oc(/C=C/c4cc(OC)c(OC)c(OC)c4)nc3C#N)CC2)cc1	-2.2%	.	.	.	.	-9.9%
Cc1ccc(N(CCCCN2C(=O)c3ccccc3C2=O)C(=O)c2cccc([N+](=O)[O-])c2)cc1	-13.8%	i	18.4µM*	-19.6%	i	-10.7%
CCN(C(=O)c1cn(-c2ccc(OC)cc2)c(=O)c2ccccc12)c1cccc(Cl)c1	15.8µM*	.	.	.	.	-23.0%
COc1cc(CC(=O)N2CCc3ccccc32)cc(OC)c1OC	?	i	?	32.1%	i	-18.1%
c1ccc(CCN=C2CCCc3c2[nH]c2ccccc32)cc1	-10.9%	13µM*	?	-1.3%	?	-16.6%
CCCC(=O)n1nc(-c2ccco2)nc1NCc1ccccc1Cl	0.5%	i	?	0.3%	?	-2.9%
C/C=C1\COC(C(=O)NCCOCCO)(C(F)(F)F)C=C1C=C1CCCCC1 (stereo not given)	12.6µM*	.	.	.	.	-57.4%
CCOC(=O)c1cc(S(=O)(=O)NCc2ccccc2)[nH]n1	-7.5%	i	i	-4.7%	i	-10.0%
COc1ccc(CN(C(=O)CSc2nnc(-c3c[nH]c4ccccc34)o2)c2ccc(F)cc2)cc1OC	-25.5%	?	14.6µM*	?	?	3.9%
OC(COC(c1ccc(Cl)cc1)c1ccc(Cl)cc1)CN1CCN(c2ccccn2)CC1 (stereo not given)	?	18.4µM*	?	?	i	14.1µM*
Cn1c(SCCOc2ccccc2Cl)nnc1-c1cccs1	-3.7%	i	18.4µM*	17.2%	i	-18.6%
Cc1nn(C)c2c1c(-c1ccccc1)cc(=O)n2Cc1c(F)cccc1Cl	-0.7%	i	i	11.7%	i	2.3%
CC(=NNC(=S)N1CCC1)c1ccccn1	?	?	?	0.0343µM*!	?	-28.3%
